# MCL1-BIM inh – disrupts human MCL1 binding to BIM-BH3 peptide; inhibition, % at 10.9 µM; GST-MCL1 / FITC-Bim-BH3 fluorescence polarization; Q07820; hit rate 0.68% among 320,000; AID 2057;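 active means inhibition above the mean inhibition of all tested compounds plus 3 SD, set per campaign, cut at about 40% in these data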;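 further: higher means more loss of mP so more displacement of Bim peptide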
# Target sequence (Q07820 whole entry, looked up): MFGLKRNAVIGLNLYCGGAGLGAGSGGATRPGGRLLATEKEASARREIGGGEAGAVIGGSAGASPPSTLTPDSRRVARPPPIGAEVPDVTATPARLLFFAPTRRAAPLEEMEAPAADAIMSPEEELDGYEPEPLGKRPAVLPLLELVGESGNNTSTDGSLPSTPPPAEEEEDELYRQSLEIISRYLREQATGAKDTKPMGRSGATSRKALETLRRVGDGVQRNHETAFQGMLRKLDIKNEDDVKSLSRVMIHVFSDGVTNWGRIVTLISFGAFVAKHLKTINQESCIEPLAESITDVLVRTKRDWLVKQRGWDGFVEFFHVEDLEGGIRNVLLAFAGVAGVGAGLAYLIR
# BCLXL inh – blocks human Bcl-xL binding to Bim BH3 peptide. Q07817. GST-Bcl-xL / FITC-Bim BH3 peptide fluorescence polarization. inhibition, % at 10.9 µM. hit rate 0.7% among 320,000. AID 2129;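 active means inhibition above the mean of all tested compounds plus 3 SD, cutoff set per campaign, cut at about 30% in these data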;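 further: inhibitors lower millipolarization by displacing the labeled peptide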
# Target sequence (Q07817 whole entry, looked up): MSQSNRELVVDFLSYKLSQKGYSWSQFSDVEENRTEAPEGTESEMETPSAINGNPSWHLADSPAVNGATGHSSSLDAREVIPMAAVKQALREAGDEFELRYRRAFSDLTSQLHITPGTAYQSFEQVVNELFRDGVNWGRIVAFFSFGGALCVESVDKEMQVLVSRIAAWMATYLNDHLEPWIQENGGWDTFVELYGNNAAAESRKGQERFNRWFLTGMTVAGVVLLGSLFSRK
# GLD-1 TGE inh – GLD-1-TGE RNA interaction inhibition (C. elegans) | Q17339 | purified GLD-1 + fluorescein TGE RNA, fluorescence polarization | inhibition, % at 5.96 µM | hit rate 0.44% among 320,000;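 active means percent inhibition above a per-plate cutoff, the plate mean of test compounds plus 3 SD, cut at about 30% in these data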
# Mcl1 Noxa PPI – disrupts binding of human Mcl-1 to Noxa peptide; TR-FRET Mcl-1/Noxa peptide binding, 2 h; inhibition, % at 21.7 µM; hit rate 1.5% among 220,000; AID 1022;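 active means compounds that cut the protein-peptide binding signal by more than 50% relative to plate controls in a single-dose test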;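 further: His-tagged Mcl-1 with rhodamine Noxa BH3 peptide and terbium anti-His antibody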
# Mcl-1 Bim block – inhibitors of Bim-Mcl-1 interaction, human. hit rate 0.1% among 190,000. inhibition, % at 10 µM. Bead-based flow cytometry, Bim peptide-Mcl-1 binding. Q07820; in the data active means inhibition above about 40%
# Mcl1 Bid PPI – Mcl-1/Bid interaction inhibition. Q07820. TR-FRET Mcl-1/Bid-Dy647 peptide binding, 1536-well. inhibition, % at 21.7 µM. hit rate 0.97% among 220,000;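 active means compounds that cut the binding signal by more than half at the single screening dose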;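 further: His-tagged Mcl-1 with europium anti-His antibody binding Bid BH3 peptide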
# Numbers stand for hits; i = inactive; nt = not tested or not shown. The list is not random: actives were taken first. Their share in the collection is about 2.3%.
SMILES,MCL1-BIM inh,BCLXL inh,GLD-1 TGE inh,Mcl1 Noxa PPI,Mcl-1 Bim block,Mcl1 Bid PPI
N=C1/C(=C\c2ccc(-c3cccc(Cl)c3)o2)C(=O)N=C2SC=C(c3ccccc3)N12,i,i,i,51.4,i,i
C/C=C\C(=O)Nc1cccc(C2=NOC3(C2)C[C@@H](C(N)=O)N(C(=O)c2ccccc2)C3)c1 (stereo partly drawn),i,i,i,i,nt,i
FC(F)(F)c1cccc(N2CCN(Cc3ccoc3)CC2)c1,i,i,i,i,i,54
Nc1c(C(=O)NCc2ccco2)sc2nc3c(cc12)C(=O)CCC3,i,i,i,88,i,i
O=C(O)/C(=C\c1ccco1)NC(=O)c1ccco1,i,i,i,nt,nt,nt
Cc1ccc2[nH]c3c(NCc4ccco4)ncnc3c2c1,i,i,i,54.5,i,i
O=[N+]([O-])c1ccc(-c2nn(-c3ccccc3)cc2/C=N/n2c(-c3ccncc3)n[nH]c2=S)cc1,i,i,i,52,nt,i
Cc1cccn2c(=O)c3cc(C(N)=S)c(=N)n(CCCN4CCOCC4)c3nc12,i,33,i,i,i,58
CCCCn1c(-c2ccc(C(C)(C)C)cc2)nc2cc3[nH]c(=O)c(C(C)C)nc3cc21,i,i,i,nt,nt,nt
O=C(COC(=O)c1ccc(NS(=O)(=O)c2cccs2)cc1)Nc1nc2c(F)c(F)c(F)cc2s1,nt,nt,nt,70.9,i,i
CCCCn1c(N)c(N(CC(C)C)C(=O)C2CCN(S(=O)(=O)c3ccc(C)cc3)CC2)c(=O)[nH]c1=O,i,i,i,nt,nt,nt
Cc1ccc(S(=O)(=O)N2CCOCC(=O)NCCOCCNC(=O)COCC2)cc1,nt,nt,nt,i,i,i
COc1ccc(N2CCN(C(=O)Cn3nnc(-c4ccc(N(C)C)cc4)n3)CC2)cc1,i,i,i,52.3,i,60.5
CN(CC(=O)Nc1ccc(N2CCOCC2)cc1)CC(=O)Nc1ccc(N2CCOCC2)cc1,i,i,i,i,nt,i
CCOc1ncccc1C(=O)NCc1ccccc1Cl,i,i,i,i,i,i
CCN1C(=O)/C(=C\c2cn(-c3ccccc3)nc2-c2cccnc2)SC1=S,nt,nt,nt,i,i,56
O=c1[nH]c(Nc2ccccc2)cc2cc(Br)ccc12,i,i,i,nt,nt,nt
O=C(c1ccco1)N1CCN(Cc2cccnc2)CC1,i,i,i,i,i,51
NC(=O)COC(=O)c1c2c(nc3ccccc13)CCC2,i,i,i,57,i,i
CC1(C(=O)N2CCN(c3ccc([N+](=O)[O-])cc3)CC2)CC1(Cl)Cl (stereo not drawn),i,i,64,nt,nt,nt
Cc1ccc(-c2nc3ccc(C(=O)O)cc3nc2-c2ccc(C)cc2)cc1,i,i,i,i,i,i
CC1CCN(C(=O)COc2cccc3c2CCN(C)C3=O)CC1,i,i,i,i,i,i
Cc1ccc(-c2nc3ccccc3c(=O)o2)cc1,i,i,i,nt,nt,nt
CCOc1ccc(N2C(=O)c3cccnc3C2Nc2ccc(F)cc2)cc1 (stereo not drawn),i,i,i,i,i,84
COc1ccc(N2C(=O)/C(=C/c3ccc([N+](=O)[O-])cc3)C=C2c2ccccc2)cc1,i,i,i,i,i,i
SMILES,MCL1-BIM inh,BCLXL inh,GLD-1 TGE inh,Mcl1 Noxa PPI,Mcl-1 Bim block,Mcl1 Bid PPI
COc1cccc(C(=O)c2cc3cc(Cl)ccc3[nH]2)c1,i,i,i,nt,nt,nt
CNc1ccc(Br)cc(C(=O)/C=C/c2cccc(OC)c2)c1=O,i,i,i,81,i,i
Cc1ccc2cc(/C=N/NC(=O)c3ccccc3[N+](=O)[O-])c(Cl)nc2c1,i,i,i,i,i,i
Cc1c(Cl)cnc(NC(=O)COC(=O)c2ccncc2)c1Cl,i,34,i,nt,nt,nt
COc1ccc(CNS(=O)(=O)c2ccc(F)c(C(=O)Nc3ccc(OC)cc3)c2)cc1,i,i,i,53,i,i
Cc1cc(C)c2c(c1)[C@@H]1C=CC[C@@H]1[C@H](c1ccc(S(=O)(=O)N3CCOCC3)cc1)N2,i,i,i,67,i,i
CCOC(=O)Cn1c(=O)oc2cc(S(=O)(=O)Nc3cc(OCC)ccc3OCC)ccc21,i,i,i,i,i,i
Cc1cc(C)cc(N(CC(=O)NC2CCC(C)CC2)S(=O)(=O)c2c(C)noc2C)c1 (stereo not drawn),i,i,i,i,i,89
CCn1c(SCC(=O)N2CCN(C)CC2)nc2c1c(=O)n(C)c(=O)n2C,i,i,i,nt,nt,nt
COc1ccc(Cn2c(=O)[nH]c3cc(C(=O)NCc4ccc5c(c4)OCO5)ccc3c2=O)cc1,i,i,i,i,i,56
CCOc1ccc(CN2CCN(S(=O)(=O)c3ccc(NC(C)=O)cc3)CC2)cc1OC,i,i,i,i,i,52
CC(C)(O)C#Cc1ccc(CN2CCN(Cc3ccsc3)C(CCO)C2)s1 (stereo not drawn),i,i,i,i,i,i
CCN(CC)CCn1c2ccc(F)cc2c2nc(C)sc21,i,i,i,i,i,53
C=CCOc1ccc(C(c2c(C)n(C)n(-c3ccccc3)c2=O)c2c(C)n(C)n(-c3ccccc3)c2=O)cc1,i,i,i,nt,nt,nt
O=C(O)c1ccc2nc(-c3ccco3)c(-c3ccco3)nc2c1,nt,nt,nt,80.4,i,i
Cc1cc(C2=NNC(=NC3CC3)SC2)c(C)n1Cc1ccco1,i,i,i,i,61,i
COc1ccc(NC(=O)CN(C)C(=O)CCCc2nc3ccccc3s2)cc1,i,i,i,nt,nt,nt
CC(OC(=O)c1ccc2c(=O)n3c(nc2c1)CCCCC3)C(=O)Nc1ccc(F)cc1Cl (stereo not drawn),i,i,i,i,i,64
Cn1c(SCc2cccc([N+](=O)[O-])c2)nc2c(c1=O)SCC2,i,i,i,i,i,i
COc1ccc(C(=O)NCC(=O)N2CCN(c3ccc(F)cc3)CC2)cc1,i,i,i,nt,nt,nt
Cc1nc2ccc(C(=O)O)cc2c2c1CC(C)S2 (stereo not drawn),i,i,i,51,i,i
CCOC(=O)C1=C(C)OC(N)=C(C#N)C1c1cc2cc(C)ccc2nc1N1CCCCC1 (stereo not drawn),i,32.8,i,i,i,i
COc1cc(O)c(/C=N/NC(=O)c2ccncc2)c(OC)c1[N+](=O)[O-],i,i,i,53.4,i,i
COc1ccc(Nc2nccc3c2ncn3C)cc1,i,i,i,nt,nt,nt
O=[N+]([O-])c1cccc(S(=O)(=O)NCC2CCCO2)c1 (stereo not drawn),i,i,i,i,51.0,i
SMILES,MCL1-BIM inh,BCLXL inh,GLD-1 TGE inh,Mcl1 Noxa PPI,Mcl-1 Bim block,Mcl1 Bid PPI
COc1ccc(C(O)(CCC(C)C)C(CN2CCOCC2)c2ccc(Cl)cc2)cc1 (stereo not drawn),i,i,i,nt,nt,nt
CN(C)S(=O)(=O)c1ccc(N2CCCC2)c(C(=O)NNC(=O)c2ccc(F)cc2)c1,i,i,i,nt,nt,nt
COc1cccc(NC(=O)CN(C)C(=O)c2ccc(OCc3ccccc3)c(OC)c2)c1,i,i,i,nt,nt,nt
C=CCN1C=C2C(=O)C(C)(OC(=O)CC)C(=O)C=C2C=C1CCCC (stereo not drawn),i,i,41.7,i,nt,i
CCOC(=O)Cn1c(=O)oc2cc(S(=O)(=O)Nc3ccc(N(CC)CC)cc3C)ccc21,i,i,i,54,i,i
CCOC(=O)c1c2ccc(OCC(=O)N/N=C/c3ccc(C)cc3)cc2n2ccccc12,i,i,i,i,i,73
COc1ccc(CN2CCNC(=O)C2CC(=O)N(C)Cc2ccon2)c(OC)c1 (stereo not drawn),i,i,i,i,i,i
CN(C)CC(O)CN(c1ccccc1)c1ccccc1 (stereo not drawn),i,i,i,i,nt,98
Cc1ccc(Cn2c(SCC(=O)N/N=C/c3ccc(C)o3)nc3ccccc32)cc1,i,i,i,i,i,52

# Assay outcomes deposited in PubChem by several laboratories.
